GIRK2 activator: Activators of human GIRK2-containing channels; 34,000 tested, under 10 active; AID 1259324; activation (% efficacy), % for hits at 75 µM; HEK293 GIRK2/NPY4 cells, thallium flux fluorescence; P48051;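 active = primary screen hit, no activity in plain HEK293 cells, and in GIRK2-only cells above 5% efficacy rising with concentration; inactive = the rest, including fluorescent compounds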;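 note: efficacy is normalized control-subtracted fluorescence 15 s after thallium addition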
Target sequence (P48051 whole entry, looked up): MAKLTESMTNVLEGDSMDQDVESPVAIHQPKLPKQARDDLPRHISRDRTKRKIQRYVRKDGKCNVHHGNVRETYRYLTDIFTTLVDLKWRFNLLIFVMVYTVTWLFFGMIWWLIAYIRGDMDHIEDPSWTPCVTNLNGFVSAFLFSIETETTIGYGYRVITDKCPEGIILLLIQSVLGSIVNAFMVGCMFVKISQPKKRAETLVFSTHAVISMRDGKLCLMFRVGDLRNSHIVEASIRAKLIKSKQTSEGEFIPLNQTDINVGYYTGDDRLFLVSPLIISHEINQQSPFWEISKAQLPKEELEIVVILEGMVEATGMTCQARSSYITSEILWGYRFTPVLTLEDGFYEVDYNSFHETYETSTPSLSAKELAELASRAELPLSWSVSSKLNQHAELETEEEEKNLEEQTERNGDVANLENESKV
AMPAR-TARP mod: modulators of AMPA receptor GluA2-stargazin complexes | calls only at 30 µM | 3.5% of 40,000 active | HEK293 GluA2+stargazin, membrane potential dye (FDSS), glutamate EC50; hits were called plate by plate, in both directions | O88602+P19491;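 active = any of four per-well response measures lying three or more SD from its plate-wide compound average, in either direction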
Of the large screens only hits and unclear results are named; the others gave an inactive call. The entries come from a sample that favours hits as a whole.

CCOc1cn(-c2ccc(F)cc2)nc1C(=O)NCCOC	none
O=C1/C(=C/c2cc(Cl)cc3c2OCOC3)Oc2cc(O)ccc21	none (no result: GIRK2 activator)
Cc1ccc(OCC(=O)N2CCN(c3ccc4nncn4n3)CC2)cc1C	none
COc1ccc(S(=O)(=O)N2CCCOC2CNC(=O)C(=O)NC2CC2)cc1 (configuration not stated)	none (no result: GIRK2 activator)
COc1cccc(NC(=O)c2sccc2S(=O)(=O)N2CCN(c3ccc(Cl)cc3)CC2)c1	none (no result: AMPAR-TARP mod)
Cc1cc(C(=O)N2CCN(Cc3nnnn3-c3ccc(F)c(F)c3)CC2)no1	none
O=C(NCCc1ccccc1)C(=O)c1cn(CC(=O)N2CCOCC2)c2ccccc12	AMPAR-TARP mod active (no result: GIRK2 activator)
CCC(=O)Nc1ccc(Cl)c(NC(=O)c2cc3ccccc3o2)c1	none (no result: GIRK2 activator)
COc1ccc(C(=O)Nc2sc3c(c2-c2nc4ccccc4s2)CCN(C(C)C)C3)cc1OC	AMPAR-TARP mod active (no result: GIRK2 activator)
O=C(NCC(F)(F)F)c1ccc(N2CCC(Cc3ccccc3)CC2)nn1	AMPAR-TARP mod active
CN1C2=C(C(=O)CC(C)(C)C2)C(c2cc(Br)ccc2O)C2=C1CC(C)(C)CC2=O	AMPAR-TARP mod active (no result: GIRK2 activator)
COc1ccc(OC)c2sc(N(CCN(C)C)C(=O)c3cc(C)nn3C)nc12	AMPAR-TARP mod active
CCCS(=O)(=O)N1CCCc2ccc(NS(=O)(=O)c3ccc(OC)c(Cl)c3)cc21	none (no result: GIRK2 activator)
CCOc1ccc(S(=O)(=O)NCCn2nc(-c3ccc(OC)cc3)ccc2=O)c(OCC)c1	none (no result: GIRK2 activator)
COc1ccccc1-c1ccc(N2CCC(C(=O)Nc3ccccn3)CC2)nn1	none
CCOc1cc(/C=C2\SC(=S)N(c3ccccc3Br)C2=O)ccc1O	none (no result: GIRK2 activator)
COc1ccc(S(=O)(=O)CC(=O)Nc2nc(-c3cc(Cl)ccc3Cl)cs2)cc1	none
COCCN(CCOC)S(=O)(=O)CCNC(=O)c1ccccc1	none (no result: GIRK2 activator)
O=C(NCCC(O)c1cccs1)C1CCC1 (configuration not stated)	none
O=C(c1cccs1)N(CCCn1ccnc1)c1nc2ccccc2s1	none
O=C(Nc1nc2ncccc2cc1-c1ccccc1)C1CCCC1	none
Cc1ccc2nc(NC(=O)Cn3cnc(-c4cccs4)cc3=O)sc2c1	none
CCc1nn2c(NCCOCCO)cc(C)nc2c1-c1ccccc1	none
Cn1c(=O)c2cc(C(=O)N3CCCC3)sc2n(C)c1=O	AMPAR-TARP mod active
CCn1nc(C(=O)Nc2nnc(-c3ccc(OC)cc3)o2)cc1C	none (no result: AMPAR-TARP mod)
CC(C)CCN1C(=O)C(C)(C)COc2ccc(NC(=O)COc3ccc(Cl)cc3)cc21	none (no result: GIRK2 activator)
C=CCN1CC(c2nc3ccccc3n2Cc2cccc(C)c2)CC1=O (configuration not stated)	AMPAR-TARP mod active (no result: GIRK2 activator)
CCN1CCc2c(sc(NC(=O)c3ccc(C)c(C)c3)c2-c2nc3ccccc3s2)C1	none (no result: GIRK2 activator)
O=C(CCCc1ccccc1)N1CCN(c2nccn2-c2cccc(Cl)c2)CC1	AMPAR-TARP mod active
COC(=O)N1CCC(CNC(=O)CCc2ccccc2)CC1	AMPAR-TARP mod active
CCN(CC)C(=O)Cn1cc(C(=O)C(=O)N2CCN(Cc3ccccc3)CC2)c2ccccc21	none (no result: GIRK2 activator)
CCOc1ccc2ncc(C#N)c(NCc3ccc(OC)c(OC)c3)c2c1	none (no result: AMPAR-TARP mod)
O=C(CSc1ccc([N+](=O)[O-])cc1[N+](=O)[O-])N1CCN(c2ccccc2)CC1	none (no result: GIRK2 activator)
O=C1S/C(=C\c2ccc([N+](=O)[O-])cc2)C(=O)N1c1ccc(F)cc1	none
Cc1cc(C)c(S(=O)(=O)NCCCO)c(C)c1N(C)S(=O)(=O)c1ccccc1	none (no result: GIRK2 activator)
CCNC(=O)CSc1nc(-c2ccccc2)c(NC(=O)CCc2ccc(OC)cc2)s1	none
Cc1cc(C)c(-c2ccc(SCC(=O)NCc3ccc4c(c3)OCO4)nn2)cc1C	AMPAR-TARP mod active
O=S(=O)(c1cccs1)N1CCN(Cc2nnnn2-c2ccc(F)cc2)CC1	AMPAR-TARP mod active
COC(=O)NCCc1nc2ccccc2n1Cc1c(F)cccc1Cl	AMPAR-TARP mod active (no result: GIRK2 activator)
Cc1cc(-c2nnc(NC(=O)c3ccc(C(C)(C)C)cc3)o2)nn1C	none
COc1nn(C)cc1C(=O)NCC(=O)Nc1ccc(F)c(C(F)(F)F)c1	AMPAR-TARP mod active
COc1cccc2cc(C(=O)Nc3nnc(-c4cc(C)nn4C)o3)oc12	AMPAR-TARP mod active
Cc1nc2ccccn2c1C(=O)NCC(c1ccco1)N(C)C (configuration not stated)	none
Cc1ccc(S(=O)(=O)N2CCCCC2CC(=O)NC2CCCCC2)cc1 (configuration not stated)	none (no result: GIRK2 activator)
CCS(=O)(=O)c1cccc(C(=O)N(CCN2CCOCC2)c2nc3ccccc3s2)c1	none
NC(=S)c1cc2cc(F)ccc2oc1=Nc1cccc(F)c1	none (no result: GIRK2 activator)
COc1ccc(C(=O)NCC(c2ccc(F)cc2)N2CCOCC2)cc1 (configuration not stated)	none (no result: GIRK2 activator)
COc1ccc(Cl)cc1NC(=O)C(=O)NCC(C)O (configuration not stated)	none (no result: GIRK2 activator)
C=CCN1CC(c2nc3ccccc3n2Cc2ccc(Cl)cc2)CC1=O (configuration not stated)	AMPAR-TARP mod active (no result: GIRK2 activator)

Bioassay records deposited in PubChem BioAssay by several laboratories.
